± gives the standard deviation of the averaged measurements.
Legend:
MDA-MB-231 [1] = test: cell viability relative to vehicle unstimulated control (fraction); higher = more viable cells; settings: pre-treatment time: 18 h then 24 h IFNg/TNF
MDA-MB-231 [2] = test: kynurenine production, fold change vs DMSO IFNg/TNF control; higher = more kynurenine produced (less inhibition); settings: pre-treatment time: 18 h then 24 h IFNg/TNF
Summary of the method: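 MDA-MB-231 cells were seeded in 96-well plates at 7 × 10^4/well and, 24 h later, pre-treated for 18 h with each natural product in 0.1% DMSO. They were then stimulated for 24 h at 37°C with IFNγ (1 U/ml) and TNF (6.25 ng/ml). Supernatants were treated with trichloroacetic acid and p-dimethylaminobenzaldehyde and read at 492 nm against 0–100 μM standards. Kynurenine production is expressed as fold change over cytokine-stimulated vehicle wells on the same plate and, in the first screening round, averaged across duplicate plates.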
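Throughout, for cell viability relative to vehicle unstimulated control: viability of the cells left after supernatant collection, read with Deep Blue dye added for 4 h, as absorbance at 570 nm minus 600 nm.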

Work on `O=c1c(-c2ccc(O)cc2)coc2c([C@@H]3O[C@H](CO)[C@@H](O)[C@H](O)[C@H]3O)c(O)ccc12` [Puerarin] (compound dose: 10 uM) yielded a cell viability (MDA-MB-231 [1]) of 0.944 ± 0.027 and a kynurenine production (MDA-MB-231 [2]) of 0.927 ± 0.033.
`COC(=O)C1=CO[C@@H](O)[C@@H]2C(CO)=CC[C@H]12` [Genipin] (compound dose: 10 uM) gave a cell viability (MDA-MB-231 [1]) of 1 ± 0.026 and a kynurenine production (MDA-MB-231 [2]) of 0.76 ± 0.052.
Work on `CC1(C)CC[C@]2(C(=O)O)[C@H](O)C[C@]3(C)C(=CC[C@@H]4[C@@]5(C)CC[C@H](O[C@@H]6O[C@H](CO)[C@@H](O)[C@H](O)[C@H]6O)C(C)(C)[C@@H]5CC[C@]43C)[C@@H]2C1` [Ecliptasaponin A] (compound dose: 10 uM) yielded a kynurenine production (MDA-MB-231 [2]) of 0.88 ± 0.15.

Reference: the supplement of paper PMC13094657
